From PubChem BioAssay
A selection: hits, their analogues and other compounds. The true share with any hit is near 0.49%.
Epigenetic reg: epigenetic control regulation, reporter derepression; murine LDR cells, GFP reporter derepression, 30 h; Potency, µM (highest dose often 53.9 µM), inactives show at the top dose GFP activation, actives largely listed as activators; 280,000 compounds, 0.2% hits; also: potency is read from the fitted curve at half-maximal effect; % of control where 0% means no effect; nearly all actives have a fitted effect of over 60% in size
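In this reporter-derepression format, murine cells bearing a silenced integrated CMV-GFP locus incubate with test compound (30 h, 37 C), then are washed and imaged; fluorescent objects of 20–120 um count as induced cells.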
Apoferritin bind: binds horse apoferritin like a general anesthetic; P02791; apoferritin/1-aminoanthracene competitive binding, fluorescence; Potency, µM (series often up to 77.5 µM), without a hit: at the top dose activity change, negative = displacement, actives largely listed as inhibitors; 350,000 compounds, 0.074% hits; AID 485281; also: potency is read from the fitted curve at half-maximal effect; % is scaled to controls: 0 for no effect and ±100 for the full control effect; nearly all actives have a fitted effect of over 20% in size
Target sequence (P02791 2-175 limits assumed): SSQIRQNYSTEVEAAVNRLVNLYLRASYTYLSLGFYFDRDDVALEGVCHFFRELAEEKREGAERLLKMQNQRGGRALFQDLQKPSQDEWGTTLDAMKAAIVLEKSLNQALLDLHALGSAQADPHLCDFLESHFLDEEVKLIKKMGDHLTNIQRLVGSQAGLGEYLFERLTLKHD
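Horse-spleen apoferritin (10 uM) in 50% saturated 1-aminoanthracene in PBS was incubated 10 min at room temperature with compound. Fluorescence (ex 380, em 535 nm) was normalized to free and bound 1-AMA, with concentration-response fitted by a four-parameter Hill equation.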
Vif-APOBEC3G blk: inhibitors of Vif-APOBEC3G interaction. Q9HC16. HeLa A3G-eYFP + Vif (tagged APOBEC3G with the HIV-1 protein that degrades it), YFP fluorescence, overnight. Potency, µM (titrated, usually from 46.1 µM), inactives show at the highest dose activity, negative = active, hits mostly inhibitors. 410,000 compounds, 0.076% hits. AID 602310; also: potency is read from the fitted curve at half-maximal effect; % is scaled to controls: 0 for no effect and ±100 for the full control effect; nearly all actives have a fitted effect of over 60% in size
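HeLa cells stably expressing Vif and C-terminally eYFP-tagged A3G, seeded overnight at 37 deg C, then exposed to compound by pintool overnight at 37 deg C. Rise in yellow fluorescence (Ex 488/Em 500-530, Acumen) marks blocked Vif-driven A3G degradation.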
LDHA inh: inhibitors of human lactate dehydrogenase A; 480,000 compounds, 0.15% hits; purified LDHA, NADH/diaphorase-resazurin fluorescence; stronger effect = lower value; activity change, % (values are at about 110 or 230 µM); in the data active = activity change below about -30%; inconclusive = mostly about -25% to -30%;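 also: plate controls were DMSO wells for no effect and wells without enzyme for full effect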
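Resorufin fluorescence (ex540/em590), read at 0 and 20 min after diaphorase/resazurin addition, reports the NADH left after a 5 min room-temperature reaction of 2 nM human LDH5 with 0.06 mM NADH and 0.2 mM pyruvate.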
Vif-APOBEC3F blk: Vif-A3F binding inhibition | HeLa A3F-eYFP + Vif (tagged APOBEC3F with the HIV-1 protein that degrades it), YFP fluorescence increase | Potency, µM (titrated, usually from 46.1 µM), for the others: at the highest dose activity, negative = active | 390,000 compounds, 0.2% hits | AID 602313; also: potency is read from the fitted curve at half-maximal effect; % of control where 0% means no effect; nearly all actives have a fitted effect of over 65% in size
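HeLa cells stably expressing Vif plus C-terminally eYFP-tagged A3F were seeded, incubated overnight at 37 deg C, dosed with compound, incubated overnight again at 37 deg C. Yellow fluorescence (Ex 488/Em 500-530) reported blocked Vif-mediated A3F-eYFP degradation.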
An asterisk follows results filed as active; ? = inconclusive; . = no result given; ! = a repeat was not active; [ ] = another dose, or the depositor's remark. Unless noted, calls follow the shape of the dose curve; as a rule, active = well fitted curve in the direction sought with a large enough effect; inconclusive = small, poorly fitted or top-dose-only effect, or another doubt; inactive = no such curve, though single readings can be large; an effect the other way counts as inactive or inconclusive.

SMILES	Epigenetic reg	Apoferritin bind	Vif-APOBEC3G blk	LDHA inh	Vif-APOBEC3F blk
COc1ccc2nc(N3C(=O)/C(=C/c4ccccc4)NC3=S)sc2c1	9%	-5%	5µM*	0	13µM*
CCOc1cc(/C=C2\CN(C)C/C(=C\c3ccc(O)c(OCC)c3)C2=O)ccc1O	.	1%	?	8	-3%
CCCCCC(=O)N1C[C@@H](n2cc(C3CC3)nn2)[C@H](O)C[C@@H]1c1ccc(C)cc1	.	.	-1%	-32*	-11%
O=C(O)C12CCCC(C(=O)O)(CCC1)C2	.	.	.	-4	.
COc1ccc(CN(C)[C@H]2C[C@H]3c4[nH]c5ccccc5c4CCN3C[C@H]2[C@H](C)O)cc1	.	.	0%	-30*	-8%
COc1cc(-c2noc(C)c2-c2ccc3[nH]ccc3c2)cc(OC)c1OC	.	-5%	14µM*!	-2	-1%
N#CC(C(=O)NCc1ccccc1)c1nc2ccccc2nc1N1CCCC1 (configuration not stated)	?	0%	-1%	1	10µM*
CCC(C(=O)NCc1cc(OC)ccc1OC)n1nc(C)c2sc3ccccc3c2c1=O (configuration not stated)	-3%	-1%	.	-16	.
BrC(=C\c1ccccc1)/C=N/N1CCN(c2ccccn2)CC1	22µM*	-3%	0%	-2	1%
Cc1ccc(C(=O)C2OC(=O)C(C)(C)C(=O)C2(C)C)cc1 (configuration not stated)	-1%	6.3µM*	2%	-5	11%
Cc1ccc2c(CN(C)CCOc3ccc(F)cc3)cc(=O)oc2c1	.	.	.	-33*	.
Cc1ccccc1NCC(=O)N=Nc1c(O)[nH]c2ccc([N+](=O)[O-])cc12	1%	-24%	5µM*	0	?
O=C(NCCS(=O)(=O)N1CCN(c2ccccc2)CC1)C1CC(=O)N(c2ccc(F)cc2)C1 (configuration not stated)	0%	-3%	6%	-6	0%
CCCCNC(C(=O)Nc1ccc([N+](=O)[O-])cc1Br)c1ccccc1 (configuration not stated)	-2%	-4%	-4%	-31*	7%
COCCCNc1nc2ccccc2nc1NS(=O)(=O)c1ccccc1	1%	-10%	1%	-8	22µM*
CCCn1c(=O)c2ccc(C(=O)NC(C)CC)cc2n2c(SCc3ccccc3)nnc12 (configuration not stated)	.	.	.	0	.
CCCN1C(=O)/C(=C\C=C2\N(CC)c3ccccc3C2(C)C)SC1=S	-6%	-11%	?	1	3.5µM*
Cc1cccc(NCc2ccc(O)c3ncccc23)c1C	10%	?	5%	20	?
Cc1cc(C(=O)CSc2nncs2)c(C)n1Cc1ccco1	4%	?	1%	1	5%
CCCCCCNC(=O)C(C#N)c1nc2ccccc2nc1N1CCCC1 (configuration not stated)	9%	1%	-2%	-7	-7%
CCOC(=O)c1ccc(-c2ccc(/C=C(\C#N)c3nc4ccc(C)cc4[nH]3)o2)cc1	1.6µM*	-3%	.	0	.
COc1ccccc1N1CCN(CC(=O)NCC2CCCO2)CC1 (configuration not stated)	0%	-2%	0%	-43*	-7%
N#C/C(=C\c1ccc(N2CCOCC2)o1)C(=O)NCCc1ccccc1	-2%	?	2%	2	22µM*
Cn1nc(C(=O)NCc2ccc(O)cc2)c2ccccc2c1=O	.	.	.	14	.
O=C(CSc1nnc(CNC(=O)c2c(F)cccc2F)o1)Nc1ccc2c(c1)OCO2	.	-18%	-1%	3	-6%
SMILES	Epigenetic reg	Apoferritin bind	Vif-APOBEC3G blk	LDHA inh	Vif-APOBEC3F blk
CC1(C)CC(=O)C(Sc2ccccc2[N+](=O)[O-])=C(O)C1	-6%	-11%	2%	-78*	-1%
N#C/C(=C\c1ccc(-c2ccccc2F)o1)c1nc2ccccc2[nH]1	.	.	.	14	.
Cc1cccc(C(C)C)c1NC(=O)COC(=O)Cc1ccsc1	-1%	-7%	0%	-4	-3%
CCCOc1ccc2ccccc2c1/C=C(/C#N)c1nc2ccccc2[nH]1	.	.	.	13	.
COC(=O)c1ccccc1OCCCCN1CC(C)OC(C)C1 (configuration not stated)	3%	-4%	-3%	-31*	8%
COc1ccc(N2CCN(C(=O)c3ccc(Cn4nc(C)c([N+](=O)[O-])c4C)o3)CC2)cc1	.	-15%	-12%	5	-25%
Cc1ccccc1CN1c2ccccc2-c2nc(SCC(=O)NCCc3ccccc3)ncc2S1(=O)=O	22µM*	4%	-2%	-15	0%
NNC(=O)CNC(=O)c1cccc(Br)c1	0%	28µM*	1%	2	-1%
COc1ccc(NCc2cc3cc4c(cc3n(CC(=O)Nc3ccc(C)cc3C)c2=O)OCO4)cc1	1%	5%	1%	11	-1%
